According to the supplement of paper PMC12494721:
Counter-ions that a name gives are not always drawn.

Legend:
Settings in all cases: incubation time: 27 h, anaerobic, 37 °C;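 for the amine columns active = adjusted P below 0.05 in both replicates with a change the same way and a mean fold change under 0.8 or over 1.25; inactive = the rest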
[1] = test system: Clostridium sporogenes DSM 1664; assay: growth (OD595) fold change vs plate DMSO controls (fold change (ratio)); higher = more growth
Outline: (§1)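 Each value is the mean of 2 biological replicates, and fold changes above 1.5 were set to NA. The underlying readings were taken at 595 nm from shaken anaerobic mGAM cultures in 96-well plates after 27 h at 37 °C. They were blank-subtracted, corrected for compound background using 20 µM compound solutions in water, and converted to OD with a calibration factor of 5. Growth is the fold change relative to the median of the plate DMSO controls.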

Escherichia coli IAI1 [2] = assay: as above
Outline: as §1

[3] = test system: Klebsiella aerogenes DSM 30053; assay: as above
Outline: as §1

[4] = test system: Ruminococcus gnavus DSM 108212; assay: as above
Outline: as §1

[5] = test system: Klebsiella aerogenes DSM 30053; assay: fold change of Histamine concentration vs plate DMSO controls (fold change (ratio)); higher = more amine produced, active = hit call of the paper (significant change in both replicates, either direction)
Outline: (§2)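 Using LC–triple-quadrupole MS with dynamic MRM, amines were quantified against external calibration curves and corrected for drift within each batch. Samples were whole anaerobic mGAM cultures of four gut strains, grown 27 h at 37 °C from OD 0.1 before 1:1 dilution, extracted with cold acetonitrile/methanol containing 0.1% formic acid and centrifuged. Compounds were present at 20 µM final (sweeteners at 50 µM final). The numbers are fold changes versus plate DMSO controls, each the mean of 2 biological replicates.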

[6] = test system: Clostridium sporogenes DSM 1664; assay: fold change of Tryptamine concentration vs plate DMSO controls (fold change (ratio)); higher = more amine produced, active = hit call of the paper (significant change in both replicates, either direction)
Outline: as §2

[7] = test system: Ruminococcus gnavus DSM 108212; assay: as above
Outline: as §2

Escherichia coli IAI1 [8] = assay: fold change of Putrescine concentration vs plate DMSO controls (fold change (ratio)); higher = more amine produced, active = hit call of the paper (significant change in both replicates, either direction)
Outline: as §2

[9] = test system: Klebsiella aerogenes DSM 30053; assay: as above
Outline: as §2

Escherichia coli IAI1 [10] = assay: fold change of Cadaverine concentration vs plate DMSO controls (fold change (ratio)); higher = more amine produced, active = hit call of the paper (significant change in both replicates, either direction)
Outline: as §2

[11] = test system: Klebsiella aerogenes DSM 30053; assay: as above
Outline: as §2

[12] = test system: Ruminococcus gnavus DSM 108212; assay: fold change of 2-Phenylethylamine concentration vs plate DMSO controls (fold change (ratio)); higher = more amine produced, active = hit call of the paper (significant change in both replicates, either direction)
Outline: as §2

| SMILES | growth [1] | growth (Escherichia coli IAI1 [2]) | growth [3] | growth [4] | fold change of Histamine concentration [5] | fold change of Tryptamine concentration [6] | fold change of Tryptamine concentration [7] | fold change of Putrescine concentration (Escherichia coli IAI1 [8]) | fold change of Putrescine concentration [9] | fold change of Cadaverine concentration (Escherichia coli IAI1 [10]) | fold change of Cadaverine concentration [11] | fold change of 2-Phenylethylamine concentration [12] |
| --- | --- | --- | --- | --- | --- | --- | --- | --- | --- | --- | --- | --- |
| CC(Oc1c(Cl)cccc1Cl)C1=NCCN1 (configuration not stated) [Lofexidine] (20 µM) | 1.07 | 1.09 | 1.06 | 1.04 | 0.922 (inactive) | 0.975 (inactive) | 1.03 (inactive) | 1.04 (inactive) | 0.993 (inactive) | 1.01 (inactive) | 1.01 (inactive) | 1.01 (inactive) |
| N=C(N)NCC1COC2(CCCCC2)O1 (configuration not stated) [Guanadrel sulfate] (20 µM) | 0.98 | 0.972 | 0.986 | 1.16 | 1.04 (inactive) | 1 (inactive) | 1.04 (inactive) | 0.993 (inactive) | 1.04 (inactive) | 0.99 (inactive) | 1 (inactive) | 1.06 (inactive) |
| COC1=CC(=O)C[C@@H](C)[C@]12Oc1c(Cl)c(OC)cc(OC)c1C2=O [Griseofulvin] (20 µM) | 0.993 | 1.02 | 0.922 | 0.915 | 1.02 (inactive) | 1.03 (inactive) | 0.993 (inactive) | 1.01 (inactive) | 0.989 (inactive) | 1.03 (inactive) | 0.999 (inactive) | 0.98 (inactive) |
| CN[C@H]1CC[C@@H](c2ccc(Cl)c(Cl)c2)c2ccccc21 [Sertraline] (20 µM) | 1.13 | 1.01 | 1.02 | 0.975 | 0.995 (inactive) | 1.01 (inactive) | 0.902 (inactive) | 1.03 (inactive) | 1 (inactive) | 1.1 (inactive) | 0.996 (inactive) | 1.02 (inactive) |
| Nc1ccc2cc3ccc(N)cc3nc2c1 [Proflavine hemisulfate] (20 µM) | 1.13 | 0.951 | 1 | 1.02 | 0.816 (inactive) | 1 (inactive) | 0.861 (inactive) | 1.03 (inactive) | 0.963 (inactive) | 1.16 (inactive) | 0.982 (inactive) | 0.861 (inactive) |
| N[C@H]1CONC1=O [(S,-) Cycloserine] (20 µM) | 0.942 | 0.968 | 0.982 | 0.975 | 0.94 (inactive) | 0.954 (inactive) | 0.905 (inactive) | 1.02 (inactive) | 1.07 (inactive) | 0.959 (inactive) | 1.05 (inactive) | 0.81 (inactive) |
